Compound activity (PubChem)
An excerpt weighted towards active compounds, which were near 1.4% of everything screened.
IDE cell activ: boosts human insulin-degrading enzyme activity in HEK cells; FAbeta-B cleavage, fluorescence polarization; 0% vehicle, 100% cell-free pure enzyme wells; activation, % at 5.96 µM; hit rate 0.073% among 340,000; AID 493087;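 active = activation above the mean of all tested compounds plus 3 SD, set per screening campaign, cut at about 17% in these data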
Target sequence (P14735 whole entry, looked up): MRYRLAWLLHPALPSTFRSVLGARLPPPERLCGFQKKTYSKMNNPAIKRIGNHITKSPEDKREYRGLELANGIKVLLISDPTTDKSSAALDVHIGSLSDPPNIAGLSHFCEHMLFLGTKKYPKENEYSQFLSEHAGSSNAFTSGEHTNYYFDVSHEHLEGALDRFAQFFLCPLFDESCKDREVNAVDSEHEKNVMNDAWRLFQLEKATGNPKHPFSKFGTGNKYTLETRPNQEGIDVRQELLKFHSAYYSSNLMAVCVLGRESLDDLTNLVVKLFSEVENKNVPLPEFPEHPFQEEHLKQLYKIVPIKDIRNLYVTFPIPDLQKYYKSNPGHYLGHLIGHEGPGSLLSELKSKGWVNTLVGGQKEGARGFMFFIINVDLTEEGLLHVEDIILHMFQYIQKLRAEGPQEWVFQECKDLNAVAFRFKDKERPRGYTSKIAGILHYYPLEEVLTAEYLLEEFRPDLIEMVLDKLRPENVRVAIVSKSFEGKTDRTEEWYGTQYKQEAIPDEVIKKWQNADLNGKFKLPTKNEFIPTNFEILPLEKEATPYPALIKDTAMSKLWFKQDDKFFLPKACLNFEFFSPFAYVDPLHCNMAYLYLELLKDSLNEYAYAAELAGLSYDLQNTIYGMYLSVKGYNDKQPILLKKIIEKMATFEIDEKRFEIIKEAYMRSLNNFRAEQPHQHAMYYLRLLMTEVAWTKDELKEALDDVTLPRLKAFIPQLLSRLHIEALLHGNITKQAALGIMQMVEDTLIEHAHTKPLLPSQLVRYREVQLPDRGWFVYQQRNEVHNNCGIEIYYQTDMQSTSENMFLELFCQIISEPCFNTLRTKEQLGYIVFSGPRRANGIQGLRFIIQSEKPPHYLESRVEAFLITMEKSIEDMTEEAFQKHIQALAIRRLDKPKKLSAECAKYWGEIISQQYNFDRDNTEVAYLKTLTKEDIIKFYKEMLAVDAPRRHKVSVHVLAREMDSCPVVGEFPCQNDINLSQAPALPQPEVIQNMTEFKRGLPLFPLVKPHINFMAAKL
HNF4A DNA FP: change in binding of human HNF4 alpha to DNA. P41235. HNF4a-FITC DNA binding, fluorescence polarization, 1 h. activity change, % at 10 µM. hit rate 0.3% among 360,000. AID 1224865; in the data active = activity change above about 30%, passing the limit was not always enough
CRFR2-BP ag: CRF-BP/CRF-R2 complex agonism | HEK293 CRF-R2/CRF-BP, calcium dye fluorescence (FLIPR); percent of saturating CRF peptide response | activation, % at 13.2 µM | hit rate 0.46% among 350,000;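 active = activation of at least 50%, plus an integration ratio under a set limit after plate pattern correction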;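 note: plate controls were neutral control wells without compound for no effect and CRF at EC100 for full effect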
IDE cell inh: cellular human IDE inhibition; inhibition, % at 5.59 µM; P14735; hit rate 0.41% among 320,000; HEK cells, FAbetaB cleavage, fluorescence polarization;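 active = percent inhibition above the average of all tested compounds plus 3 SD, set per screening campaign, cut at about 16% in these data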;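 note: IDE supplied by intact live HEK cells; FP after avidin binding of uncleaved biotin substrate so inhibition keeps polarization high; 0% = DMSO wells and 100% = 60 µM reference IDE inhibitor Ii1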
TPT1 inhibitor: inhibitors of Candida albicans tRNA 2'-phosphotransferase TPT1; recombinant caTPT1, FP RNA substrate dephosphorylation; inhibition, % at 5 µM; hit rate 0.81% among 300,000; AID 1962;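 active = inhibition above the mean of all tested compounds plus 3 SD, set per screening campaign, cut at about 24% in these data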;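 note: plate controls were DMSO alone for no effect and ferristatin control at 100 nM for full effect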
The depositor's hits bear a star; · = no result shown.

SMILES	IDE cell activ	HNF4A DNA FP	CRFR2-BP ag	IDE cell inh	TPT1 inhibitor
O=C(Nc1ccc2c(c1)OCCO2)C1c2ccccc2OCC(=O)N1Cc1ccco1 (configuration not stated)	·	0.2	·	·	·
O=C(NCCCn1ccnc1)/C(=C/c1ccc(Cl)cc1)NC(=O)c1ccccc1	3.9	2.7	0.2	-9.3	1.8
CNC(=S)NNC(=O)CNc1ccc(C)c(Cl)c1	2.0	52.9*	0.4	3.2	-2.9
COc1cc(NC(=O)CN2C(=O)NC(CC(C)C)C2=O)cc(OC)c1OC (configuration not stated)	4.8	11.1	-0.2	-2.8	·
N#Cc1ccccc1Cn1c(=O)n(Cc2ccc(C(=O)NCc3ccco3)cc2)c(=O)c2ccccc21	-4.4	0.1	1.1	0.6	-0.1
COc1cccc(/C=C2/CCC(CN(C)C)C2=O)c1 (configuration not stated)	-11.9	-1.0	-0.2	·	·
CN(C)c1ccc(/C=C/C(O)=C2/C(=O)N(C)C3(C)CC2c2ccccc2O3)cc1 (configuration not stated)	·	·	·	42.3*	188.4*
CN(CCc1ccccc1)C(C(=O)c1ccc2c(c1)OCO2)c1nnnn1-c1ccccc1NC(=O)OC(C)(C)C (configuration not stated)	·	4.8	·	·	·
CC(=O)Oc1c(C)cc(Cl)cc1C(=O)Nc1ccc([N+](=O)[O-])cc1Cl	-2.1	1.9	83.0*	-2.0	-1.9
C#CCN1C(=O)S/C(=C/c2cc(C)n(CC)c2C)C1=O	-1.5	1.6	-2.1	0.6	-1.6
CC1=C(O)C(=O)OC1c1c(Cl)cccc1Cl (configuration not stated)	5.5	4.6	-2.6	10.4	-3.3
COc1ccc(C(=O)NNC(=S)NC(=O)c2ccco2)cc1	-0.9	-3.5	32.5	-0.2	-1.4
C=C(C)COc1ccc(-c2[nH]ncc2Oc2ccc(OC)cc2)c(O)c1	20.7*	-2.8	3.7	2.4	-1.2
COc1ccc(C2=CC(c3ccc(C)cc3)n3nnnc3N2)cc1 (configuration not stated)	-14.6	-13.7	91.5*	5.3	-11.1
C#CCOCCOCCOCCNc1nc(N2CCN(C(=O)CCCCCCCCCCNC(=O)[C@@H](CCSC)n3cc(CCO)nn3)CC2)nc(N2CCN(C(=O)CCCCCCCCCCNC(=O)[C@H](CO)n3cc(CCCCCN)nn3)CC2)n1	28.9*	19.1	11.4	5.5	-3.1
Cc1ccnc(NS(=O)(=O)c2ccc(NC(=O)Cc3c(F)cccc3Cl)cc2)n1	1.4	48.3*	-0.4	-3.9	1.3
O=c1nc(-c2ccccc2)n(-c2ccc(Cl)cc2)[nH]1	-1.7	1.5	90.5*	-3.8	2.5
COc1ccc(S(=O)(=O)N2CCCCCC2)cc1C(=O)N(C)Cc1ccc(Cl)cc1Cl	3.8	-0.1	104.2*	-8.3	1.6
CCOC(=O)/C=C/c1cccc(C)c1O	·	-0.2	·	·	·
CC(C)(C)NC(=O)Cn1c(SCC(=O)N2CCCCCC2)nc2ccccc21	6.0	31.6*	-0.1	2.5	-2.1
Cc1ccc(C(=O)NC(=S)NNC(=O)c2cccc([N+](=O)[O-])c2)cc1	1.2	0.4	79.3*	·	·
CN(C)c1ccc(CNc2nc3ccccc3s2)cc1	·	·	·	-6.3	3.9
CCN(CC)c1ccc(NC2CC(=O)N(CCc3ccc(OC)cc3)C2=O)cc1 (configuration not stated)	0.6	57.2*	0.7	4.1	3.5
Cc1ccc(N2C(=O)c3cccc4c(N5CCN(C)CC5)ccc(c34)C2=O)c2cccnc12	·	·	89.3*	-0.1	-67.1
CC(=O)N(c1ccc2oc(=O)sc2c1)S(=O)(=O)c1cccc2cccnc12	-2.1	31.1*	0.3	6.5	-3.9
SMILES	IDE cell activ	HNF4A DNA FP	CRFR2-BP ag	IDE cell inh	TPT1 inhibitor
CCCCNC(=O)C[C@@H]1C[C@@]2(C(=O)OCC)CCCC=C2N(CCC2=CCCCC2)C1=O	·	4.2	·	·	·
COc1cccc(C2=CC(c3ccccc3)n3ncnc3N2)c1 (configuration not stated)	·	·	·	7.9	-13.7
CC(C(=O)Nc1cccnc1)c1ccc([N+](=O)[O-])cc1 (configuration not stated)	4.7	3.6	1.0	1.9	-2.8
O=C(NCc1ccco1)c1cccc2c1C(=O)c1ccc(N3CCCC3)cc1S2(=O)=O	-5.4	52.0*	25.9	6.5	·
Cc1cc(NC(=O)c2sc3ccccc3c2O)no1	2.3	6.2	-0.1	·	·
COC(=O)c1ccc(CNC(=O)c2ccc(S(=O)(=O)N(C)c3ccccc3OC)cc2)cc1	0.6	-2.6	-0.4	-1.8	·
CC(=O)N1CC=C2C(C#N)=C(N)C(C#N)(C#N)C(CCc3ccccc3)C2C1 (configuration not stated)	-5.8	-0.9	-0.9	6.3	3.5
CC1CC(C)CN(CCCNC(=O)CCC(=O)N2CC(C)Oc3ccccc32)C1 (configuration not stated)	7.3	1.0	0.2	-2.2	-3.0
COc1ccc(/C=C2\CCC(C3CCCC3)C2=O)c(OC)c1OC (configuration not stated)	3.6	-3.2	2.0	-1.1	3.4
CCCc1ccc(C(C)NC(=S)NCc2ccc(F)cc2)cc1 (configuration not stated)	5.3	0.4	53.3*	-0.3	0.5
Cc1cc(N2CCC(C)CC2)c(F)cc1[N+](=O)[O-]	-2.8	3.7	-1.1	4.2	0.7
Nc1cccc(N2C(=O)c3cccc4c(N)ccc(c34)C2=O)c1	0.1	-80.5	162.2*	5.1	-79.8
Cc1ccc(S(=O)(=O)N2CCC(=O)N([C@H](COCc3ccc(C(F)(F)F)cc3)Cc3ccccc3)CC2)cc1	·	2.1	·	·	·
CCOc1cc(/C=C2/C(=N)N3C(=NC2=O)SN=C3S(=O)(=O)C(C)C)ccc1OC(=O)c1ccco1	-21.4	38.6*	-0.3	-4.2	14.8
O=C(O)c1ccc(S(=O)(=O)NCC2CCCCC2)cc1	4.1	72.5*	-1.0	·	·
O=C(O)c1ccc(N2C(=O)/C(=C/C=C/c3ccccc3)SC2=S)cc1	1.9	1.6	-2.6	-0.9	5.2
Cc1ccccc1-c1nc(CS(=O)(=O)CC(=O)NCCCN2CC(C)CC(C)C2)c(C)o1 (configuration not stated)	4.0	-1.8	0.5	9.2	0.2
CC(C)CN(C(=O)COC(=O)c1ccc(Br)cc1)c1c(N)n(Cc2ccccc2)c(=O)[nH]c1=O	22.0*	0.9	6.7	-2.0	-0.2
c1ccc(CCNc2nc3ccccc3n3nnnc23)cc1	0.5	-2.3	82.0*	6.5	-1.5
CN1/C(=C/C=N/n2cnnc2)C(C)(C)c2ccccc21	2.9	5.7	-0.6	7.2	-0.3
COc1cccc(/C=C2\SC(=S)N(c3cccnc3)C2=O)c1OC	-0.6	2.2	0.3	-2.9	-1.2
Cc1ccsc1CNC(=O)C1(C)CCN1C(C)C (configuration not stated)	·	0.2	·	·	·
O=c1c(Cl)c(Cl)cnn1Cc1nnc(-c2ccccc2Br)o1	3.2	-3.5	156.8*	·	·
Cc1ccc(C(=O)CSc2nnc(CNc3nc(-c4ccccc4)cs3)n2C)cc1	-15.1	114.5*	2.2	8.1	3.3
